Assay outcomes (PubChem BioAssay)
L major viab = inhibitors of Leishmania major promastigote growth | inhibition, % at 10 µM | Leishmania major promastigotes, resazurin fluorescence viability | AID 1063 | 200,000 tested, 9% active; in the data active means inhibition above about 50%;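 further: promastigotes grown with compound for 44 hours at 28 °C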
CHOP inhibitor = inhibitors of CHOP induction in ER stress response. inhibition, % at 10 µM. CHO-K1 CHOP-promoter luciferase, tunicamycin-induced, 15-18 h. 220,000 tested, 3.8% active;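 active means compounds that reduced the stress-induced luciferase reporter signal by more than about 70% of percent inhibition, limit read from the data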;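 further: 0% = tunicamycin plus vehicle and 100% = wells without tunicamycin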
WT yeast gro inh = growth inhibition of WT yeast, mitochondrial fusion screen; 190,000 tested, 2.1% active; inhibition, % at 10 µM; mitochondrial fusion phenotypic screen, WT strain; in the data active means inhibition above about 58%; tested in S. cerevisiae
RAM inhibit = yeast RAM network inhibition. S. cerevisiae dse1pr::URA3 reporter, 5-FOA growth OD615, 2 d; analog-sensitive cbk1-as2 kinase mutant strain. inhibition, % at 50 µM. 190,000 tested, 1.8% active;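 active means inhibition above a set limit, 3 SD over mean compound inhibition, cut at about 8.4% in these data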;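 further: 0% = DMSO-only wells with no growth and 100% = 10 µM 1-NA-PP1 full growth; inhibition rescues growth on 5-FOA so higher OD means more RAM inhibition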
Starred values were filed as active, the others as inactive; nt = no result shown. A selection: hits, their analogues and other compounds. The true share with any hit is near 13%.

SMILES	L major viab	CHOP inhibitor	WT yeast gro inh	RAM inhibit
CCCCNC(=O)c1cc(-c2ccc(OC)c(OC)c2)on1	-2.9	-17.8	5.8	0.0
CN(C)c1ccc(NC(=O)c2cn(-c3ccccc3)nc2-c2cccs2)cc1	5.8	9.6	22.1	1.2
Cc1ccc(S(=O)(=O)c2c(N)n(CCN3CCOCC3)c3nc4ccccc4nc23)cc1C	-2.6	46.4	6.8	10.6*
COc1ccc(Nc2nnc(SCC(=O)/C=C3/N(C)c4ccccc4C3(C)C)s2)cc1	96.1*	52.4	31.4	7.1
CC(C)NS(=O)(=O)c1ccc(CCC(=O)N2CCCCC2)cc1	11.3	-19.5	-5.0	-0.5
O=C(CN(CCc1ccccc1)C(=O)Cn1nnc(-c2cccs2)n1)NCc1ccco1	5.5	-20.4	10.1	2.7
CCOC(=O)c1c(C)[nH]c(C(=O)Cn2nnc(-c3ccccc3)n2)c1C	12.6	7.7	11.9	8.9*
CC(=O)Nc1ccc(-c2csc(Nc3cccc(C)n3)n2)cc1	79.2*	-6.1	6.3	-0.7
Cc1cccc(CN2CCN(CCCc3ccccc3)CC2)c1	96.2*	1.9	35.2	2.0
O=S(=O)(NCc1ccccc1)c1ccc(S(=O)(=O)N2CCCCC2)cc1	-2.0	72.0*	-29.1	5.9
CCCCCN1C(=O)Cn2c(nc3ccccc3c2=O)C1C (centres undefined)	-1.8	15.0	-1.0	0.4
Cc1nc2ccccc2n1-c1nc(-c2ccco2)cc(C(F)(F)F)n1	-3.2	nt	4.5	1.9
C=CCN1C(=O)CSc2ccc(C(=O)NCc3cccs3)cc21	15.7	10.4	-0.8	2.1
CCCN1C(=O)/C(=C/c2ccc(N3CCOCC3)cc2)NC1=S	8.3	-17.3	25.1	6.2
CCN1C(=O)c2ccccc2Sc2ccc(C(=O)NCCCN3CCOCC3)cc21	0.0	22.3	4.3	-1.5
COc1cccc(NC(=O)Nc2ccc3c(c2)N(C)C(=O)CS3)c1	59.1*	18.6	0.5	2.3
FC(F)(F)c1cccc(N2CCN(C(=S)NC3CCCC3)CC2)c1	-6.0	81.0*	21.1	1.5
COc1ccc(/C=N/Nc2nc(Nc3ccccc3)nc(N3CCCCC3)n2)c(OC)c1	99.5*	0.2	5.5	3.1
CCn1c(C)nc2cc(C(=O)N/N=C(\C)c3ccc(OC)cc3O)ccc21	38.4	42.3	17.5	0.8
CSC(=NC#N)N1CCN(c2ccccc2)CC1	43.1	8.6	-20.1	0.3
Cc1ccc(N(C(=O)Cc2c[nH]c3ccccc23)C(C(=O)NC2CCCCC2)c2ccco2)cc1 (centres undefined)	23.7	87.9*	4.0	2.2
O=C1SC(SCc2ccccc2)=N/C1=C\c1ccc(C(=O)O)cc1	-5.7	42.8	-0.3	1.8
CCOC(=O)c1ccc(NC(=S)N(CCN2CCCCCC2)Cc2cccs2)cc1	96.5*	24.0	18.4	3.6
O=C(Cc1ccc(Cl)cc1)Nc1ccccc1Sc1ccccc1	44.0	75.1*	35.3	0.0
O=C(COc1ccccc1Cl)NCCCN1CCOCC1	80.3*	-0.8	-4.9	-0.1
SMILES	L major viab	CHOP inhibitor	WT yeast gro inh	RAM inhibit
COc1ccc(/C=N/N=C2/CC(C)(C)Cc3n[nH]c(=O)cc32)cc1	1.2	22.3	-12.1	-0.1
O=C(Cc1cccs1)NCc1cccc(F)c1	-0.9	11.2	4.6	0.1
O=C(c1ccccc1)c1nc2ccccc2n(CCCn2c(=O)c(C(=O)c3ccccc3)nc3ccccc32)c1=O	17.9	19.6	2.5	9.6*
Oc1c(Br)cc(Br)cc1/C=N/N1CCN(Cc2ccccc2)CC1	-2.0	1.9	-2.7	1.6
CC1CCCCC1NC(=O)C(Cc1ccccc1)NS(=O)(=O)c1cccs1 (centres undefined)	58.5*	22.3	9.7	2.0
O=c1cc(N2CCN(c3ccccc3)CC2)[nH]c(=O)n1C1CCCCC1	5.9	78.1*	8.4	1.6
CCCCCCCOC1(c2ccccc2)OC(=O)c2ccccc21 (centres undefined)	-1.2	31.7	54.9	0.8
Cc1ccc(C(=O)Nc2cc(C(F)(F)F)ccc2N2CCCCC2)cc1[N+](=O)[O-]	6.4	28.4	18.4	4.0
CCOC(=O)c1sc(Nc2nc(OC)cc(OC)n2)nc1C	53.9*	-5.9	14.6	1.6
CCOC(=O)c1ccc(NC(=S)N(CCCN2CCCC2)Cc2cccs2)cc1	81.7*	18.9	-14.0	0.7
COc1ccc(-n2c(-c3ccc(Cl)cc3)c[n+]3c2CCCCC3)cc1	nt	24.1	nt	nt
CCC(=O)Oc1oc(-c2ccccc2)nc1C=Nc1ccccc1OC	-6.0	93.1*	-11.3	1.3
COc1ccc(NC(=O)C2CC(=O)N/C(=N/N=C/c3ccco3)S2)cc1 (centres undefined)	nt	2.3	nt	nt
COc1ccc(C2=NN(C(=S)Nc3ccccc3)C(c3ccccc3)C2)cc1 (centres undefined)	96.0*	-29.4	40.7	3.2
CCOCCN1CCN(c2c3c(nc4cc(-c5ccc(F)cc5)nn24)CCC3)CC1	10.2	9.1	9.5	-0.2
CCOC(=O)C1=C(C)C(c2cccc(Oc3ccccc3)c2)NC(=S)N1 (centres undefined)	10.6	70.0	66.0*	6.1
c1ccc(N2CCN(c3ccccc3)C2c2cccnc2)cc1	91.7*	7.8	11.4	1.9
COc1ccc(C(=O)C2CCCN(Cc3ccc(C#CCCO)cc3)C2)c(OC)c1 (centres undefined)	-2.1	-9.0	3.4	-0.4
Cc1cccc(NC(=O)C2C(c3ccccc3)C2(Cl)Cl)c1 (centres undefined)	28.9	73.6*	63.6*	8.1
Cc1ccc(C(=O)Nn2c(N)c(S(=O)(=O)c3ccc(C)cc3)c3nc4ccccc4nc32)cc1	-4.4	13.3	6.6	2.2
O=C(NCc1cccs1)c1ccc(Cl)c(S(=O)(=O)N2CCCC2)c1	5.7	20.8	-0.2	0.7
CCOC(=O)C1=C2NC(=O)c3ccccc3N2C(=O)C1	-6.2	-8.9	-41.8	1.0
COc1ccc(-c2cnc(SCC(=O)Nc3ccc4c(c3)OCO4)n2Cc2ccco2)cc1	23.7	41.4	11.3	0.8
C=CCn1c(SCc2nc3ccccc3c(=O)[nH]2)nnc1-c1cc2cc(Cl)ccc2o1	-2.7	82.5*	19.1	3.4
COc1cc(OC)cc(C(=O)NC(=S)NCCc2ccccc2)c1	13.5	-27.5	-3.0	10.4*
SMILES	L major viab	CHOP inhibitor	WT yeast gro inh	RAM inhibit
O=C(N/N=C/c1c[nH]c2ccccc12)C1CC1c1ccccc1 (centres undefined)	-2.0	41.9	12.3	0.9
COc1ccc(/C=C\C(=O)CC(O)(c2ccccc2)C(F)(F)F)cc1 (centres undefined)	100.0*	-15.0	24.8	2.7
COc1ccc(/C=C/C(=O)c2ccc(NC3=NCCCS3)cc2)cc1OC	100.3*	-117.2	1.2	0.8
Cc1cc(N/N=C/c2ccccc2Cl)nc(NCc2ccccc2)n1	86.4*	7.6	74.5	-0.5
Cc1ccc(N(CCC(=O)NC(C)(C)C)S(=O)(=O)c2ccc(C)cc2)cc1	0.0	23.5	17.1	0.9
CC(C)CC(CO)N1CCN(C(=O)c2cccc(C(F)(F)F)c2)CCC1=O (centres undefined)	-6.6	15.9	14.6	0.5
Nc1c(S(=O)(=O)c2ccccc2)c2nc3ccccc3nc2n1Cc1ccco1	77.5*	60.6	0.4	1.4
COC(=O)N/N=C/c1cn(Cc2ccc(F)cc2)c2ccccc12	nt	-0.2	nt	nt
CCN1CCCC1CNC(=O)c1ccc(Sc2ccccc2Cl)c([N+](=O)[O-])c1 (centres undefined)	100.3*	60.0	36.5	-1.0
Oc1cc(NCc2cccnc2)ccc1-c1nc2ccccc2o1	99.0*	-9.1	8.8	0.8
CCOC(=O)NC(c1ccccc1)C1CCCCC1=O (centres undefined)	-6.7	-29.9	-1.9	0.6
